# The whole screen tested about 5,500 compounds, of which about 2,000 (36%) were called active. Another 18% or so got no clear call; they are omitted. The list shows a part of the results. Unmarked numbers belong to inactive results. Cut-off read from the data, not from the text of the source: active = normalized growth mostly below about 0.91 (no sharp cut-off); inconclusive = no clear call, values can overlap the other calls; inactive = mostly above about 0.92.
# Experiment: chemical genetic growth profiling, strain panel (AID 1159580);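 note: tested at 20 µM; growth read once vehicle control cultures reached saturation at 30 °C; 1 = growth at the plate median or of vehicle wells; lower values mean less growth of the strain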
# Details: growth OD
smiles,measurement,setting,value
O=c1cc(-c2cc(O)c(O)c(O)c2)oc2cc(O)cc(O)c12,normalized growth,"S. cerevisiae deletion strains, locus YJR075W, strain HOC1, hits give low values",1.02
same,normalized growth,"S. cerevisiae deletion strains, locus YKL009W, strain mrt4, hits give low values",0.99
same,normalized growth,"S. cerevisiae deletion strains, locus YKL068W, hits give low values",0.962
same,normalized growth,"S. cerevisiae deletion strains, locus YKL085W, strain MDH1 (second series), hits give low values",0.996
same,normalized growth,"S. cerevisiae deletion strains, locus YKL085W, strain MDH1, hits give low values",0.996
same,normalized growth,"S. cerevisiae deletion strains, locus YKL160W, strain elf1, hits give low values",0.934
same,normalized growth,"S. cerevisiae deletion strains, locus YKL190W, strain CNB1, hits give low values",0.992
same,normalized growth,"S. cerevisiae deletion strains, locus YKR001C, strain vps1, hits give low values",0.986
same,normalized growth,"S. cerevisiae deletion strains, locus YKR026C, strain gcn3, hits give low values",1.01
same,normalized growth,"S. cerevisiae deletion strains, locus YKR091W, strain srl3, hits give low values",1.01
same,normalized growth,"S. cerevisiae deletion strains, locus YLL001W, strain dnm1, hits give low values",0.961
same,normalized growth,"S. cerevisiae deletion strains, locus YLL026W, hits give low values",1.01
same,normalized growth,"S. cerevisiae deletion strains, locus YLL041C, strain sdh2, hits give low values",1
same,normalized growth,"S. cerevisiae deletion strains, locus YLR027C, strain aat2, hits give low values",0.974
same,normalized growth,"S. cerevisiae deletion strains, locus YLR039C, strain RIC1, hits give low values",0.966
same,normalized growth,"S. cerevisiae deletion strains, locus YLR058C, strain SHM2, hits give low values",0.999
same,normalized growth,"S. cerevisiae deletion strains, locus YLR102C, strain apc9, hits give low values",0.995
same,normalized growth,"S. cerevisiae deletion strains, locus YLR113W, strain HOG1, hits give low values",0.998
same,normalized growth,"S. cerevisiae deletion strains, locus YLR221C, strain rsa3, hits give low values",0.928
same,normalized growth,"S. cerevisiae deletion strains, locus YLR258W, strain gsy2, hits give low values",0.967
same,normalized growth,"S. cerevisiae deletion strains, locus YLR262C, strain YPT6 (second series), hits give low values",0.905
same,normalized growth,"S. cerevisiae deletion strains, locus YLR262C, strain YPT6, hits give low values",1.05
same,normalized growth,"S. cerevisiae deletion strains, locus YLR268W, strain sec22, hits give low values",0.976
same,normalized growth,"S. cerevisiae deletion strains, locus YLR320W, strain mms22, hits give low values",0.897
same,normalized growth,"S. cerevisiae deletion strains, locus YLR330W, strain CHS5, hits give low values",0.994
same,normalized growth,"S. cerevisiae deletion strains, locus YLR342W, strain FKS1 (second series), hits give low values",0.986
same,normalized growth,"S. cerevisiae deletion strains, locus YLR342W, strain FKS1, hits give low values",0.964
same,normalized growth,"S. cerevisiae deletion strains, locus YLR357W, strain rsc2, hits give low values",0.856
same,normalized growth,"S. cerevisiae deletion strains, locus YLR370C, strain arc18, hits give low values",0.924
same,normalized growth,"S. cerevisiae deletion strains, locus YLR371W, strain rom2, hits give low values",0.985
same,normalized growth,"S. cerevisiae deletion strains, locus YLR384C, strain iki3, hits give low values",0.993
same,normalized growth,"S. cerevisiae deletion strains, locus YLR418C, strain cdc73, hits give low values",1.02
same,normalized growth,"S. cerevisiae deletion strains, locus YML016C, strain PPZ1, hits give low values",0.994
same,normalized growth,"S. cerevisiae deletion strains, locus YML032C, strain rad52, hits give low values",0.999
same,normalized growth,"S. cerevisiae deletion strains, locus YML120C, strain ndi1, hits give low values",0.948
same,normalized growth,"S. cerevisiae deletion strains, locus YML124C, strain tub3, hits give low values",0.998
same,normalized growth,"S. cerevisiae deletion strains, locus YMR058W, strain fet3, hits give low values",0.941
same,normalized growth,"S. cerevisiae deletion strains, locus YMR078C, strain ctf18, hits give low values",0.998
same,normalized growth,"S. cerevisiae deletion strains, locus YMR125W, strain sto1, hits give low values",1.03
same,normalized growth,"S. cerevisiae deletion strains, locus YMR129W, hits give low values",1.01
same,normalized growth,"S. cerevisiae deletion strains, locus YMR205C, strain PFK2, hits give low values",0.961
same,normalized growth,"S. cerevisiae deletion strains, locus YMR223W, strain ubp8, hits give low values",0.964
same,normalized growth,"S. cerevisiae deletion strains, locus YMR231W, strain pep5, hits give low values",1
same,normalized growth,"S. cerevisiae deletion strains, locus YMR263W, strain SAP30, hits give low values",0.999
same,normalized growth,"S. cerevisiae deletion strains, locus YMR307W, strain GAS1, hits give low values",1.09
same,normalized growth,"S. cerevisiae deletion strains, locus YNL067W, strain RPL9B, hits give low values",1.01
same,normalized growth,"S. cerevisiae deletion strains, locus YNL071W, strain lat1, hits give low values",0.979
same,normalized growth,"S. cerevisiae deletion strains, locus YNL128W, strain TEP1, hits give low values",0.953
same,normalized growth,"S. cerevisiae deletion strains, locus YNL183C, strain NPR1, hits give low values",0.966
same,normalized growth,"S. cerevisiae deletion strains, locus YNL209W, strain ssb2, hits give low values",0.875 (active)
same,normalized growth,"S. cerevisiae deletion strains, locus YNL233W, strain BNI4, hits give low values",1.01
same,normalized growth,"S. cerevisiae deletion strains, locus YNL248C, strain rpa49, hits give low values",1.02
same,normalized growth,"S. cerevisiae deletion strains, locus YNL250W, strain rad50, hits give low values",0.966
same,normalized growth,"S. cerevisiae deletion strains, locus YNL271C, strain bni1, hits give low values",0.978
same,normalized growth,"S. cerevisiae deletion strains, locus YNL298W, strain CLA4, hits give low values",0.985
same,normalized growth,"S. cerevisiae deletion strains, locus YNL307C, strain MCK1, hits give low values",1.01
same,normalized growth,"S. cerevisiae deletion strains, locus YNL322C, strain KRE1 (second series), hits give low values",0.991
same,normalized growth,"S. cerevisiae deletion strains, locus YNR049C, strain mso1, hits give low values",1.01
same,normalized growth,"S. cerevisiae deletion strains, locus YNR052C, strain pop2, hits give low values",0.999
same,normalized growth,"S. cerevisiae deletion strains, locus YOL006C, strain TOP1, hits give low values",1.08
same,normalized growth,"S. cerevisiae deletion strains, locus YOL012C, strain htz1",0.547
same,normalized growth,"S. cerevisiae deletion strains, locus YOL147C, strain pex11, hits give low values",1.01
same,normalized growth,"S. cerevisiae deletion strains, locus YOR001W, strain rrp6, hits give low values",0.987
same,normalized growth,"S. cerevisiae deletion strains, locus YOR061W, strain CKA2, hits give low values",0.997
same,normalized growth,"S. cerevisiae deletion strains, locus YOR069W, strain VPS5, hits give low values",1
same,normalized growth,"S. cerevisiae deletion strains, locus YOR070C, strain gyp1, hits give low values",0.962
same,normalized growth,"S. cerevisiae deletion strains, locus YOR080W, strain dia2, hits give low values",0.993
same,normalized growth,"S. cerevisiae deletion strains, locus YOR083W, strain WHI5, hits give low values",0.916
same,normalized growth,"S. cerevisiae deletion strains, locus YOR106W, strain vam3, hits give low values",0.926
same,normalized growth,"S. cerevisiae deletion strains, locus YOR136W, strain idh2, hits give low values",0.995
same,normalized growth,"S. cerevisiae deletion strains, locus YOR144C, strain elg1, hits give low values",1.01
same,normalized growth,"S. cerevisiae deletion strains, locus YOR184W, strain ser1, hits give low values",1.01
same,normalized growth,"S. cerevisiae deletion strains, locus YOR231W, strain MKK1, hits give low values",1.04
same,normalized growth,"S. cerevisiae deletion strains, locus YOR265W, strain rbl2, hits give low values",0.99
same,normalized growth,"S. cerevisiae deletion strains, locus YOR270C, strain vph1, hits give low values",0.888
same,normalized growth,"S. cerevisiae deletion strains, locus YOR290C, strain snf2, hits give low values",0.942
same,normalized growth,"S. cerevisiae deletion strains, locus YOR316C, strain cot1, hits give low values",0.987
same,normalized growth,"S. cerevisiae deletion strains, locus YPL051W, strain arl3, hits give low values",0.931
same,normalized growth,"S. cerevisiae deletion strains, locus YPL055C, strain LGE1, hits give low values",1.03
same,normalized growth,"S. cerevisiae deletion strains, locus YPL078C, strain atp4, hits give low values",0.98
same,normalized growth,"S. cerevisiae deletion strains, locus YPL106C, strain sse1, hits give low values",0.929
same,normalized growth,"S. cerevisiae deletion strains, locus YPL240C, strain hsp82, hits give low values",1.01
same,normalized growth,"S. cerevisiae deletion strains, locus YPL256C, strain CLN2, hits give low values",1.06
same,normalized growth,"S. cerevisiae deletion strains, locus YPR119W, strain clb2, hits give low values",1.01
same,normalized growth,"S. cerevisiae deletion strains, locus YPR141C, strain kar3, hits give low values",0.971
same,normalized growth,"S. cerevisiae deletion strains, locus YPR163C, strain tif3, hits give low values",0.988
same,normalized growth,"S. cerevisiae deletion strains, locus YPR167C, strain met16, hits give low values",1.01
same,normalized growth,"S. cerevisiae deletion strains, strain wtn01, hits give low values",1
same,normalized growth,"S. cerevisiae strains, strain wild type, hits give low values",0.996

# From PubChem BioAssay AID1159580 (chemical genetic matrix, 2015)
